The supplement of paper PMC8253809
Values joined by “and” are separate entries in the source; they are usually repeats but may differ in a detail not shown here. Equal values may be shown once.

Legend:
Experiment in all cases: growth inhibition (% activity, log2 RLU normalised to DMSO / staurosporine); higher = more growth inhibition
Conditions in all cases: 33 µM
DIPGX29 = test system: DIPGX29 (H3.3 K27M diffuse intrinsic pontine glioma line)
In short: (§1)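 On Geltrex-coated 384-well plates, pHGG cell lines and H9-derived neural stem cells were grown with approved drugs pinned in at a single final concentration of about 33 μM, in triplicate, for 7 days at 37 °C, 5% CO2. Per-plate normalisation of log2-transformed CellTiter-Glo luminescence to % activity between solvent and positive control wells followed. Each growth-inhibition value is the median over the replicates.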

DIPGX37 = test system: DIPGX37 (H3.3 K27M diffuse intrinsic pontine glioma line)
In short: as §1

DIPGX7 = test system: DIPGX7 (H3.3 K27M diffuse intrinsic pontine glioma line)
In short: as §1

DIPGX9 = test system: DIPGX9 (diffuse intrinsic pontine glioma line)
In short: as §1

HGGX39 = test system: HGGX39 (paediatric high-grade glioma line)
In short: as §1

HGGX6 = test system: HGGX6 (H3.3 G34R paediatric high-grade glioma line)
In short: as §1

HNSC = test system: HNSC
In short: as §1

SUDIPGIV = test system: SUDIPGIV (diffuse intrinsic pontine glioma line)
In short: as §1

SUDIPGVI = test system: SUDIPGVI (diffuse intrinsic pontine glioma line)
In short: as §1

SUDIPGXIII = test system: SUDIPGXIII (diffuse intrinsic pontine glioma line)
In short: as §1

Structure (SMILES)	growth inhibition (DIPGX29)	growth inhibition (DIPGX37)	growth inhibition (DIPGX7)	growth inhibition (DIPGX9)	growth inhibition (HGGX39)	growth inhibition (HGGX6)	growth inhibition (HNSC)	growth inhibition (SUDIPGIV)	growth inhibition (SUDIPGVI)	growth inhibition (SUDIPGXIII)
CN(C)c1nc(N(C)C)nc(N(C)C)n1	-3.35%	-1.75%	-1.42%	-3.04%	-3.6%	-3.16%	-5.97%	-3.04%	-2.53%	-0.234%
CNC(=O)CN(CCN(CCN(CC(=O)[O-])CC(=O)NC)CC(=O)[O-])CC(=O)[O-].[Gd+3]	-2.04%	-0.306%	-1.48%	-2.31%	-1.74%	1.15%	-6.04%	-1.08%	-1.67%	0.753%
O=C(O)Cc1cc(I)c(Oc2ccc(O)c(I)c2)c(I)c1	1.55%	4.31%	0.436%	0.952%	2.17%	1.33%	-1.43%	3.33%	2.21%	-14.4%
O=P(O)(O)C(O)(Cc1cccnc1)P(=O)(O)O	0.184% and -0.127%	-0.218% and -0.408%	2.03% and 0.167%	0.335% and 1.09%	3.43% and 1.8%	2.06% and -1.19%	2.32% and -0.808%	-0.292% and 0.354%	-0.685% and 2.28%	-0.822% and -0.975%
Nc1nc(=O)c2c([nH]1)NC[C@H](CNc1ccc(C(=O)N[C@@H](CCC(=O)O)C(=O)O)cc1)N2C=O	1.44%	1.17%	2.14%	0.677%	1.92%	0.872%	35.4%	2.82%	-2.53%	0.25%
CCOC(=O)c1c(C)n(C)c2ccc(O)cc12	0.475%	0.373%	0.137%	-1.16%	1.77%	1.27%	-0.219%	0.902%	-0.0936%	-1.54%
CCCS(=O)(=O)Nc1ccc(F)c(C(=O)c2c[nH]c3ncc(-c4ccc(Cl)cc4)cc23)c1F	0.0739%	1.21%	-0.987%	0.227%	-0.449%	2.46%	10.9%	-3.02%	1.21%	1.79%
NC[C@H](O)c1ccc(O)c(O)c1	1.26%	2.54%	0.579%	1.67%	3.45%	1.96%	-0.629%	1.37%	3.2%	1.73%
O=C(CCNNC(=O)c1ccncc1)NCc1ccccc1	-2.81%	1.16%	-0.869%	-2.76%	-1.32%	-1.96%	2.79%	-2.06%	-1.86%	0.338%
CC(C)(C)CC(C)(C)c1ccc(O)c(Cc2ccc(Cl)cc2Cl)c1	1.52%	-4.36%	1.89%	0.915%	0.861%	-1.71%	13.3%	3.83%	-0.854%	3.25%
COc1ccc(Cl)cc1C(=O)NCCc1ccc(S(=O)(=O)NC(=O)NC2CCCCC2)cc1	-0.549%	1.98%	-0.628%	-1.16%	1.11%	0.0176%	2.28%	0.343%	1.26%	-1.12%
Cc1ccc(O)c([C@H](CCN(C(C)C)C(C)C)c2ccccc2)c1	-0.51%	1.21%	-1.14%	1.39%	7.27%	-3.24%	8.98%	2%	1.35%	-1.5%
CCOc1cc(N)c(Cl)cc1C(=O)NCC1CN(Cc2ccc(F)cc2)CCO1 (stereo not given)	-0.0532%	1.06%	0.919%	1.54%	1.87%	0.0657%	1.23%	0.346%	1.9%	1.85%
CN1CCC[C@@H]1CCO[C@](C)(c1ccccc1)c1ccc(Cl)cc1	5.74%	3.39%	5.71%	2.23%	6.24%	5.32%	4.55%	0.591%	2.52%	1.69%
N=C(N)NCCC[C@H](N)C(=O)O	-2.37%	0.109%	0.302%	-2.03%	-0.487%	-4.08%	2.28%	-1.68%	-2%	-0.232%
Nc1ncnc2c1ncn2[C@@H]1O[C@H](COP(=O)(O)OP(=O)(O)OP(=O)(O)O)[C@@H](O)[C@H]1O	1.45%	3.53%	0.965%	2.77%	1.53%	2.37%	1.17%	0.305%	3.67%	1.19%
Cc1cc(C(C)(C)C)cc(C)c1CC1=NCCN1	-3.84%	-1.44%	-1.4%	-2.83%	-0.405%	-4.11%	2.45%	0.0122%	-2.26%	-0.432%
Nc1nc2ccc(OC(F)(F)F)cc2s1	2.99%	4.46%	3.41%	4.59%	2.04%	2.46%	4.46%	-0.776%	2.57%	1.66%
CN1CCN2c3ncccc3Cc3ccccc3C2C1 (stereo not given)	-2.74%	-1.56%	-0.7%	-1.19%	1.93%	-2.31%	2.94%	-0.123%	-5.43%	-0.736%

Structure (SMILES)	growth inhibition (DIPGX29)	growth inhibition (DIPGX37)	growth inhibition (DIPGX7)	growth inhibition (DIPGX9)	growth inhibition (HGGX39)	growth inhibition (HGGX6)	growth inhibition (HNSC)	growth inhibition (SUDIPGIV)	growth inhibition (SUDIPGVI)	growth inhibition (SUDIPGXIII)
Cc1cc(=O)n(-c2ccccc2)n1C	-0.731%	-0.447%	-1.9%	0.213%	-0.272%	-0.826%	-1.87%	0.134%	0.115%	0.666%
COc1cc(Cc2cnc(N)nc2N)cc(OC)c1OC	1.94%	3.36%	1.59%	1.97%	3.59%	2.4%	0.59%	2.24%	2.5%	-1.4%
C[C@H]1NC(=O)NC1=O	-0.365%	0.903%	-1.69%	-0.744%	-0.268%	0.316%	-0.248%	-0.465%	1.41%	0.834%
NC(=O)c1ncn([C@@H]2O[C@H](CO)[C@@H](O)[C@H]2O)n1	-0.559%	0.551%	0.987%	0.303%	1.53%	0.756%	-0.0938%	-0.992%	2.19%	0.78%
Nc1cccc2c1C(=O)N(C1CCC(=O)NC1=O)C2=O (stereo not given)	0.275%	2%	0.718%	-0.934%	-1.86%	-0.402%	0.283%	-0.313%	0.743%	-1.19%
CCOc1ccc2ccccc2c1C(=O)N[C@@H]1C(=O)N2[C@@H]1SC(C)(C)[C@@H]2C(=O)O	-3.12%	-0.795%	1.5%	-1.14%	-0.856%	-5.66%	31.9%	-2.67%	-10.4%	2.26%
CC(C)OC(=O)C(C(=O)OC(C)C)=C1SC=CS1	12.7%	6.67%	26.1%	4.32%	8.43%	13.3%	43.7%	16.3%	-3.26%	2.97%
C#CCN[C@@H]1CCc2ccccc21	1.3%	4.12%	1.95%	1.74%	3.31%	-0.441%	12.3%	2.79%	1.93%	0.598%
CC1Cc2ccccc2N1NC(=O)c1ccc(Cl)c(S(N)(=O)=O)c1 (stereo not given)	-2.32%	0.265%	-1.54%	-0.538%	0.759%	0.259%	-4.15%	-2.59%	-1.16%	-1.46%
COCCCC/C(=N\OCCN)c1ccc(C(F)(F)F)cc1	1.49%	4.31%	1.46%	3.17%	4.47%	-0.782%	-3.83%	2.23%	0.798%	2.91%
CC(=O)OCC[N+](C)(C)C	1.68%	3.32%	3.73%	1.49%	1.63%	1.69%	4.52%	1.04%	2.81%	-0.303%
O=C(O)c1ccc(NC(=O)[C@H](Cc2ccc(O)cc2)NC(=O)c2ccccc2)cc1	-3.5%	-1.5%	-2.53%	-1.13%	-2.55%	-0.845%	-2.41%	-2.35%	0.761%	-0.558%
CC#CCn1c(N2CCC[C@@H](N)C2)nc2c1c(=O)n(Cc1nc(C)c3ccccc3n1)c(=O)n2C	-0.103%	-1.17%	-2.97%	-0.000837%	0.6%	-0.836%	-2.39%	-2.46%	-1.81%	-0.213%
CC(C)OC(=O)OCOP(=O)(CO[C@H](C)Cn1cnc2c(N)ncnc21)OCOC(=O)OC(C)C	-0.149%	-0.362%	0.933%	1.84%	4.93%	2.27%	0.819%	0.684%	0.813%	1.94%
CCCCc1oc2ccccc2c1C(=O)c1cc(I)c(OCCN(CC)CC)c(I)c1	11.5%	3.87%	16.3%	3.8%	8.92%	12.4%	34.9%	6.94%	3.07%	7.05%
Cn1c(=O)c2[nH]cnc2n(C)c1=O	-2.13%	0.51%	-0.294%	-0.0831%	-0.447%	0.444%	-5.61%	-0.366%	-2.69%	-1.98%
CC[C@H](C)C(=O)O[C@H]1C[C@@H](C)C=C2C=C[C@H](C)[C@H](CC[C@@H]3C[C@@H](O)CC(=O)O3)[C@H]21	6.68%	-1.93%	8.58%	5.72%	16.2%	10.8%	51.5%	18.1%	-6.1%	-0.657%
CCOC(=O)CC(=O)N1CCSC1COc1ccccc1OC (stereo not given)	2.29%	3.41%	3.11%	1.18%	5.96%	2.78%	3.53%	4.58%	2.42%	-0.201%
O=P(O)(O)C(O)(Cn1ccnc1)P(=O)(O)O	0.235%	2.6%	0.072%	1.97%	2.08%	1.84%	1.26%	1.08%	4.43%	-0.376%
